# Screening results: PubChem, Buhrlage Lab, Dana-Farber Cancer Institute and Novartis Institutes for BioMedical Research (Cambridge, Mass)
# USP8 inh = inhibitors of human USP8 deubiquitinase | Ubiquitin carboxyl-terminal hydrolase 8 (Homo sapiens), P40818 | purified USP8, Ub-rhodamine cleavage fluorescence, 30 min | inhibition, % at 20 µM | 47,000 compounds, 4.2% hits
# UCHL1 inh = inhibitors of human UCHL1 deubiquitinase; Ubiquitin carboxyl-terminal hydrolase isozyme L1 (Homo sapiens), P09936; purified UCHL1, Ub-rhodamine cleavage fluorescence; inhibition, % at 20 µM; 47,000 compounds, 0.2% hits
# USP10 inh = inhibitors of human USP10 deubiquitinase. purified USP10, Ub-rhodamine fluorescence, 60 min. inhibition, % at 20 µM. 47,000 compounds, 1.1% hits. AID 1645856, 2021
# USP7 block = inhibitors of human USP7 deubiquitinase. purified USP7, Ub-rhodamine cleavage fluorescence. inhibition, % at 20 µM. 47,000 compounds, 0.3% hits. AID 1645854, 2021
# * = called active by the depositor; · = not tested or not shown. Sampled rows, rich in hits. Any-hit rate of the full collection: about 4.6%. No stated cut-off is given here; in the data, active means inhibition above about 30%; inactive means the rest.
SMILES,USP8 inh,UCHL1 inh,USP10 inh,USP7 block
CC(=O)c1cnc(-c2ccccn2)s1,44*,0,-4,-4
O=C1c2ccccc2C2(CCCC2)C(=O)N1Cc1ccccc1,49*,3,8,-59
Cc1ccc2nc(NC(=O)/C=C/c3ccc4c(c3)OCO4)sc2c1,36*,3,20,16
O=C(/C=C/c1ccc(Cl)cc1)Nc1cccc(-c2nc3ncccc3o2)c1,7,-1,-1,6
Cc1cc(=O)n2[nH]c(CNc3cccc(C(F)(F)F)c3)nc2n1,6,0,5,7
COc1ccc(CN2C[C@@H]3C[C@]3(c3ccccc3)C(=O)c3ncccc32)cc1,84*,5,1,-17
CCOC(=O)c1cc2c(ccn2C)n1CC(=O)N(Cc1ccccc1)c1ccccc1,55*,-39,-11,-46
Nc1c(C(=O)NCCc2ccccc2)nnn1-c1ccc(F)cc1,5,1,5,6
CCOC(=O)c1cc2c(ccn2C)n1CC(=O)N(Cc1ccc(Cl)cc1)c1ccccc1,57*,-17,-7,-60
NC(=O)c1ccccc1NC(=O)COc1ccc2c(c1)oc(=O)c1ccccc12,55*,1,15,10
COc1ccc(CN2CC[C@@H]3[C@H]2C(=O)NC[C@H](CCC(=O)N2CCOCC2)N3C)cc1,7,2,0,-1
CCc1ccc(C2c3c(-c4cc(C)cc(C)c4O)n[nH]c3C(=O)N2Cc2cccnc2)cc1 (configuration not stated),74*,8,15,3
O=C(COc1cccc(F)c1)NC(Cc1ccccc1)c1nc2ccccc2[nH]1 (configuration not stated),73*,3,-3,0
O=c1[nH]c(-c2ccncc2)nc2c1CCN(Cc1cccn1-c1cccnc1)C2,58*,-33,-3,-47
NS(=O)(=O)c1ccc(NS(=O)(=O)c2ccc(NC(=O)Nc3ccc(Cl)cc3)cc2)cc1,23,8,27,11
O=C(Nc1ccccc1N1CCOCC1)C1Cc2ccccc2CN1S(=O)(=O)c1ccccc1F (configuration not stated),31*,4,-8,5
COc1ccc(CN2CC[C@@H]3[C@H]2C(=O)NC[C@H](CCC(=O)NCc2cccnc2)N3C)cc1,63*,18,2,-22
O=C(CSc1nc2ccccc2n1S(=O)(=O)c1ccc(Br)cc1)Nc1ccc(Br)cc1F,14,5,7,0
Cc1cc(C)n(-c2ccc(C(=O)Nc3cccc4cccnc34)nn2)n1,-3,-1,1,1
c1csc(-c2nc(Nc3ccc4c(c3)CCC4)c3ccccc3n2)c1,57*,-1,-2,6
Cc1ccc(CNC(=O)CCc2c(C)nc3c(c(C)nn3-c3ccc(C)cc3)c2C)cc1,34*,6,1,5
O=S(=O)(c1ccc(F)cc1)N1CCc2cc3ccccc3nc21,-6,0,-3,-3
CC1Cc2ccccc2N1C(=O)Cc1csc(NC(=O)c2ccc(=O)[nH]c2)n1 (configuration not stated),47*,-25,-7,-29
CN(C)c1ncc(C(=O)N2CCC(c3cc4ccccc4c(=O)[nH]3)CC2)cn1,-4,-1,-1,0
Cc1ccc(CN2CC[C@@H]3[C@H]2C(=O)NC[C@H](CCC(=O)NCc2cccnc2)N3C)cc1,-64,-1,0,-14
SMILES,USP8 inh,UCHL1 inh,USP10 inh,USP7 block
O=C1c2c(O)ccc(O)c2C2(Oc3cccc4cccc(c34)O2)C2OC12 (configuration not stated),39*,45*,14,6
O=C(Cn1c(=O)[nH]c2ccccc2c1=O)NC1CCCC1,0,2,0,2
Cc1cccc(-n2ncc3c2ncn2nc(-c4ccncc4)nc32)c1,18,2,0,5
COc1ccc2c(c1)C[C@@H](c1cccnc1)N[C@H]2c1ccccn1,-10,2,-4,0
O=C(COc1ccc2c3c(c(=O)oc2c1)CCC3)Nc1ccccc1N1CCOCC1,0,-1,0,-1
CC(C)(C)c1cc(C(=O)N2CCOCC2c2ccn[nH]2)n[nH]1 (configuration not stated),0,-7,-2,0
Cc1nc(-c2cccc(NC(=O)C3CC(=O)N(c4cccc(Cl)c4)C3)c2)no1 (configuration not stated),31*,4,4,12
CCOC(=O)c1cc2c(ccn2C)n1CC(=O)N(Cc1ccccc1)c1ccc(F)cc1,39*,-7,-16,-14
Cc1ccc(N2CC(c3nc4ccccc4n3CCOc3cccc(C)c3)CC2=O)cc1 (configuration not stated),95*,5,69*,32*
CN1CC(=O)N(C2CCCNC2)Cc2c1ncnc2N1CCCCC1 (configuration not stated),-53,-8,-1,-2
COc1ccc(C(=O)N[C@@H]2C[C@@H](Oc3cccc(F)c3)[C@H](O)[C@H]2O)cc1,-19,0,-3,2
Cc1ccc(-c2c3c4n(c(-c5ccc(Cl)cc5)cn4c2C(=O)Nc2ccccc2Cl)CCCC3)cc1,43*,4,-3,-6
COc1ccccc1-c1cc(NC(C)=O)c2ncc(-c3ccc(S(C)(=O)=O)cc3)n2c1,69*,0,-4,1
Cn1c(=O)/c(=C\c2ccccc2)[nH]c(=O)/c1=C\c1ccccc1,-2,0,0,1
Cn1c(=O)n([C@@H](Cc2ccccc2)C(=O)N[C@@H](C(=O)O)c2ccc(O)cc2)c(=O)c2ccccc21,75*,8,11,4
COc1cccc(NC(=O)CN2C(=O)C3CCCC3=Nc3ccccc32)c1 (configuration not stated),7,5,6,4
O=C(Cn1cc(S(=O)(=O)Cc2ccccc2)c2ccccc21)Nc1ccccc1,34*,-8,-5,0
COc1cccc(N2Cc3ccccc3OCC2=O)c1,6,4,3,-21
Cc1ccc(CC(=O)Nc2nnc(C3CC(=O)N(c4cc(C)cc(C)c4)C3)s2)cc1 (configuration not stated),-4,-2,4,0
Cc1[nH]c(C(=O)Nc2ccc(F)cc2)c(C)c1S(=O)(=O)N1CCOCC1,6,1,3,-3
COc1ccc(CCC(=O)Nc2nnc(C3CC(=O)N(c4ccccc4)C3)s2)cc1 (configuration not stated),-14,1,34*,5
COc1cn(-c2ccc(F)cc2)nc1C(=O)Nc1ccc(Cl)cc1Cl,49*,24,11,11
O=C(O)c1cn(Cc2ccccc2)c(=O)c2ccccc12,14,4,-3,-22
Cc1ccc(Cl)cc1NC(=O)CSc1nc2cn(C)nc2c(=O)n1CC1CC1,61*,2,2,-30
